Measured values reported in PubChem BioAssay AID504734 (The Scripps Research Institute Molecular Screening Center, 2011).
Screen size: about 340,000 compounds; about 730 (0.21%) were called active.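 The calls were made as follows: active = inhibition above the mean over all tested compounds plus 3 SD (cut at about 21% in these data); inactive = the rest.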 The full list was thinned out, with actives kept by preference.

Target: Toll-like receptor 9 (Homo sapiens) + Myeloid differentiation primary response protein MyD88 (Homo sapiens) (UniProt Q9NR96+Q99836)
Assay: disruptors of TLR9 binding to MyD88 – cell-based, CHO, BLA complementation, fluorescence, primary screen (AID 504734);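 also: 0% = DMSO only wells and 100% = clavulanate BLA inhibitor control wells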
Details: CHO BLA complementation TLR9-MyD88, CCF4 FRET ratio; at 4.98 µM; stronger effect = higher value

Toll-like receptor 9 (Homo sapiens) + Myeloid differentiation primary response protein MyD88 (Homo sapiens), sequence (Q99836 whole entry, looked up): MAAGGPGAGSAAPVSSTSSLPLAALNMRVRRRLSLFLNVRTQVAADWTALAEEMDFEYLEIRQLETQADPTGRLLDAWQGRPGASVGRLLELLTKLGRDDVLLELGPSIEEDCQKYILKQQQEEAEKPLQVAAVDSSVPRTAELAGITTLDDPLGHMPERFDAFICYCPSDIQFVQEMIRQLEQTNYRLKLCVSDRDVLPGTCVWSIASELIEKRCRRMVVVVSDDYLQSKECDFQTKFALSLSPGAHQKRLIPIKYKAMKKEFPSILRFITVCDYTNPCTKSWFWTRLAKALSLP
Toll-like receptor 9 (Homo sapiens) + Myeloid differentiation primary response protein MyD88 (Homo sapiens), sequence (Q9NR96 whole entry, looked up): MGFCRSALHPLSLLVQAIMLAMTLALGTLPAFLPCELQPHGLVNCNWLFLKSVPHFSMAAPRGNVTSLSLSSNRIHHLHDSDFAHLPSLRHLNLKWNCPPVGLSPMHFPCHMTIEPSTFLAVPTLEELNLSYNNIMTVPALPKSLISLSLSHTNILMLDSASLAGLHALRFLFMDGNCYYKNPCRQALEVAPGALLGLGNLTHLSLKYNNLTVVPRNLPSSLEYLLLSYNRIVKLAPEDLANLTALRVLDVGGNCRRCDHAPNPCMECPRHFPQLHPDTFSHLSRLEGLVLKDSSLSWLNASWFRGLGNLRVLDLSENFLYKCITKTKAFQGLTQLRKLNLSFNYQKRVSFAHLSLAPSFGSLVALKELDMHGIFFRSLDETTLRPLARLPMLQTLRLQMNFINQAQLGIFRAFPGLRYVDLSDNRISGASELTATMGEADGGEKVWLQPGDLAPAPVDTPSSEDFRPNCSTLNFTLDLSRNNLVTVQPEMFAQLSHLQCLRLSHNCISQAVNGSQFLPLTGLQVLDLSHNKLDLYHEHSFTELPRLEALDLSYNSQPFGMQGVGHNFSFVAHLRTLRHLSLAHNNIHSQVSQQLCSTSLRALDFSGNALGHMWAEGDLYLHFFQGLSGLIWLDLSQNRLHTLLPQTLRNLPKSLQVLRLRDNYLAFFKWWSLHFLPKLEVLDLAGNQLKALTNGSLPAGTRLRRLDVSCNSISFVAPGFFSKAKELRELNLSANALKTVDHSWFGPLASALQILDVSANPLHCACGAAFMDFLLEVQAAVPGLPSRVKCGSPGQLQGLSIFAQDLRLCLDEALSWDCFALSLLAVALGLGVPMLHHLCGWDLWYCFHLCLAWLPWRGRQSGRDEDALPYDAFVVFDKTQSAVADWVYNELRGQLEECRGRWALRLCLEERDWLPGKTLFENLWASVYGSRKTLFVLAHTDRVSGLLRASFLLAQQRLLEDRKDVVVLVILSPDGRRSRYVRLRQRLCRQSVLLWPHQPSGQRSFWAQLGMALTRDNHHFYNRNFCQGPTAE

Compound	inhibition
Cc1cccc(S(=O)(=O)N(C)C[C@@H]2OCc3cnnn3CCCC(=O)N([C@H](C)CO)C[C@@H]2C)c1	-11.3% (inactive)
CCN1C(=O)[C@H]2[C@@H](c3ccc(C(F)(F)F)cc3)N[C@]3(CCCN(Cc4ccc(Br)cc4)C3=O)[C@H]2C1=O	5.46% (inactive)
COc1ccccc1CSc1ncc(-c2ccc([N+](=O)[O-])cc2)[nH]1	21.5% (active)
COc1ccc(NC(=O)CCCOc2ccc(C(C)=O)cc2)cc1S(=O)(=O)N1CCCCC1	-6.11% (inactive)
CC(=O)COc1ccc2c(-c3ccccc3)cc(=O)oc2c1	3.27% (inactive)
Cc1ccc(S(=O)(=O)N2C[C@@H](C)[C@]3(C2)[C@H](O)[C@H](OC(=O)NCc2ccccc2)C[C@H]2C(=O)N(c4ccccc4)C(=O)[C@H]23)cc1	-1.46% (inactive)
O=[N+]([O-])c1ccc(N/N=C/c2ccccc2)cc1	21.1% (active)
Cc1ccc(S(=O)(=O)N2C[C@]3(O)C[C@@H]4C(=O)N(c5ccccc5)C(=O)[C@@H]4C[C@]3(OC(=O)NC3CC3)C2)cc1	-0.67% (inactive)
Cc1cc(Cl)ccc1C(=O)C1CCCN(C(=O)c2ccc3c(c2)OCO3)C1 (stereo unspecified)	-4.99% (inactive)
O=C(/C=C(O)/C=C/c1ccc(O)cc1)/C=C/c1ccc(O)cc1	42% (active)
O=Cc1cn(-c2ccccc2)nc1-c1ccccn1	-5.05% (inactive)
CCCCCCN1C[C@H](O)[C@@H](n2cc(C3CC3)nn2)C[C@@H]1c1ccc(Cl)cc1	2.49% (inactive)
Cc1noc(C)c1NC(=O)N(C)C[C@@H]1Oc2cc(Br)ccc2S(=O)(=O)N([C@@H](C)CO)C[C@H]1C	6.19% (inactive)
O=C(Nc1ccc2ccccc2c1)Nc1ccc2snnc2c1	22.2% (active)
CCC1NC(=O)c2cccnc2-n2c1nc1ccc(C)cc1c2=O (stereo unspecified)	8.64% (inactive)
Cc1cc2cc3n(c2nn1)N=C(Cl)CC3	-2.59% (inactive)
COc1ccc(-c2c(C#N)cnc(C)c2C)c(O)c1OC	-8.05% (inactive)
C[C@H](CO)N1C[C@H](C)[C@@H](CN(C)C(=O)c2cnccn2)Oc2ncc(Br)cc2C1=O	-6.82% (inactive)
CC1(C)CC(=O)NC=C(c2ccccc2)C1	-4.24% (inactive)
O=C(CNC(=O)c1ccc(-c2ccccc2)cc1)OCc1ccc(Cl)cc1	-3.72% (inactive)
O=C(Cc1ccc([N+](=O)[O-])cc1)NCCS(=O)(=O)N1CCN(c2ccccc2)CC1	12.1% (inactive)
CN(Cc1ccccc1)C(=O)CCC1CCN(C(=O)c2ccco2)CC1	0.05% (inactive)
CC(=O)c1ccccc1NC(=O)COC(=O)C1COc2ccccc2O1 (stereo unspecified)	2.77% (inactive)
Cc1cc2oc3ccc(NCCC4CCCN4C)cc3c(=O)c2cc1C (stereo unspecified)	24.9% (active)
CC1(C)CC(=O)C(CC(=O)N2CCC(Cc3ccccc3)CC2)C(=O)C1	-5.62% (inactive)
COc1ccc(NC(=O)CSc2nnnn2-c2cccc(OC)c2)cc1	13.5% (inactive)
